PubChem BioAssay AID2546 (National Center for Advancing Translational Sciences (NCATS), 2010)
Values joined by “and” are separate entries in the source; they are usually repeats but may differ in a detail not shown here. Equal values may be shown once. About 11,000 (3.5%) of roughly 310,000 compounds were called active. Not shown: some 8% with an inconclusive outcome. The entries come from a sample that favours actives as a whole. Values without a mark were called inactive. Calls follow the shape of the dose curve; as a rule, active = well fitted inhibition curve with a large enough effect; inconclusive = small, poorly fitted or top-dose-only effect, or effect the other way; inactive = flat fitted curve, though single readings scatter.

Assay: VP16 counterscreen qHTS for inhibitors of ROR gamma transcriptional activity;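 also: Gal4-VP16 expression switched on by copper sulfate through the metallothionein promoter; nearly all actives have a fitted effect of over 50% in size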
Conditions: Drosophila S2 Gal4-VP16 UAS-luciferase, luminescence, 20 h; series mostly up to 53.6 µM; activity, negative = inhibition: at the top concentration
% is scaled to controls: 0 for no effect and ±100 for the full control effect; potency is read from the fitted curve at half-maximal effect.

Point of comparison: `CC/C(=N\NC(=S)NC(C)C)c1ccc(OC(F)F)cc1`, “activity, negative = inhibition” value -4.95%. Against it:
- CC(C)c1ccc(NC(=O)C2CCCN(S(=O)(=O)c3cccnc3)C2)cc1 (stereo unspecified) — higher, 12.4%
- CCCn1c(C2CCCN2c2nc(-c3ccc(C)cc3)cs2)nc2cc(Cl)c(N3CCCCC3)cc21 (stereo unspecified) — higher, -4.11%
- COc1ccc(CNC(=O)c2cc(=O)c3c(C)cc(C)cc3o2)cc1 — higher, 3.05%
- O=C(NCCCN1CCOCC1)c1cc(-c2ccccc2F)no1 — lower, -7.28%
- COc1ccccc1N1CCN(S(=O)(=O)c2ccc3c(c2)NC(=O)CS3)CC1 — higher, 1.7%
- O=[N+]([O-])c1cccc2ncccc12 — higher, 21.2%
- Cc1ccccc1NC(=O)c1ccccc1NS(=O)(=O)c1cccc2cccnc12 — higher, -4.15%
- Cc1nc2ccc(C(=O)N(C)CC3CCCN(CCc4ccc(Cl)cc4)C3)cc2[nH]1 (stereo unspecified) — higher, -1.01%
- CC(C)CNS(=O)(=O)c1ccc(CCC(=O)NCc2ccc(Cl)cc2)cc1 — lower, -5.64%
- CCOC(OCC)c1ccc(/C=C\c2nccc(N)n2)cc1 — lower, -13.3%
- COC(=O)c1ccc(OC(=O)c2cnccn2)cc1 — higher, -0.541%
- COC(=O)C1=CN(c2ccc(F)c(F)c2)C=C(C(=O)OC)C1c1ccc([N+](=O)[O-])cc1 — higher, -3.79%
- O=c1[nH]c(=S)[nH]c2[nH]c(=S)[nH]c12 — higher, 3.04%
- Cc1ccc(S(=O)(=O)N(CC(=O)Nc2cccnc2)c2ccc(Br)cc2)cc1 — lower, -5.32%
- CCCc1ccc(OCCNC(=O)c2ccco2)cc1 — lower, -28.8%
- COc1ccc(CN2C3CCCC2CC(NC(=O)c2cccc(F)c2)C3)cc1 (stereo unspecified) — higher, 4.69%
- CC(NCC(=O)Nc1cc(Cl)cc(Cl)c1)c1ccccc1 (stereo unspecified) — lower, -25.8%
- COc1ccc(C(=O)NC2CC2)cc1OC1CCN(Cc2ccc(SC)cc2)CC1 — higher, -3.04%
- COCCN(C(=O)CCC(=O)Nc1nccs1)C(C(=O)NC(C)(C)C)c1ccc(Cl)cc1 (stereo unspecified) — higher, 7.06%
- COCCN(C(=O)CCC(=O)Nc1ccccn1)C(C(=O)NCCC(C)C)c1ccc(OC)cc1 (stereo unspecified) — higher, 3.24%
- COc1ccc(C2NC(=O)c3ccccc3N2)cc1 (stereo unspecified) — higher, 3.54%
- Cc1ccc(-c2nn(-c3ccccc3)cc2/C=N/NC(=O)c2ccc3c(c2)OCO3)cc1 — lower, -6.45%
- Cc1nnc(SCC(=O)N/N=C/c2cn(-c3ccccc3)nc2-c2ccc(F)cc2)n1-c1ccccc1 — higher, 1.16%
- C/C(=N\NC(N)=S)c1ccncc1 — lower, -10.3%
- CCOC(=O)N1CCN(Cc2nc3cc(NC(=O)CC)ccc3n2CC)CC1 — higher, 0.519%
- Cc1ccc(CSCC(N)C(=O)O)cc1 (stereo unspecified) — higher, -1.53%
- Cc1ccc(C(=O)CNc2ccc(F)cc2)cc1 — lower, -10.8%
- CCOc1cc(C2/C(=C(/O)c3ccc(S(=O)(=O)N4CCCCC4)cc3)C(=O)C(=O)N2CCOC)ccc1O (stereo unspecified) — lower, -12.6%
- COc1ccccc1OCC(=O)Nc1c2c(nn1-c1ccc(F)cc1)CS(=O)(=O)C2 — lower, -19.6%
- COC(=O)c1ccc(NC(=S)NN2CCOCC2)cc1 — lower, -5.05%
- COC(=O)c1ccc(NC(=O)Nc2ccc(C)cc2)cc1 — higher, 17.7%
- O=C(O)CCCn1c(=O)c2cccn2c2ccc(F)cc21 — higher, 2.07%
- O=C(Nc1cn(-c2ccccc2)nc1-c1ccccc1)c1ccccc1 — lower, -10.9%
- O=C(c1cn(-c2ccccc2)nc1-c1cccnc1)N1CCCCC1 — higher, 4.94%
- CN(CC(=O)NCc1ccc(Cl)cc1)S(=O)(=O)c1cccs1 — higher, 24.2%
- CC(C)=CCCC(C)CN1CCC(n2nccc2NC(=O)c2ccccc2)CC1 (stereo unspecified) — higher, 2.6%
- O=C(CN(C(=O)CCC(=O)Nc1nccs1)c1ccc(F)cc1)NCc1ccc2c(c1)OCO2 — higher, -4.7%
- CC(C)c1ccc(/C=C/C(=O)NNC(=O)c2cccnc2)cc1 — higher, -4.54%

For `O=[N+]([O-])c1ccccc1S(=O)(=O)Nc1cccc2cccnc12`, the Potency was 1.41 µM (active) and 1 µM (active).
With `c1ccc(-c2cn3c(n2)CCc2ccc4cccnc4c2-3)cc1` the Potency was 7.94 µM (active).
For `Cc1cc(=O)[nH]c(=S)[nH]1`, the Potency was “inactive”.
For `Cc1c(C)c(C)c2[nH]c(=S)[nH]c2c1C`, the Potency was 10 µM (active).
In the case of `COCCN(C(=O)CCC(=O)Nc1nccs1)C(C(=O)NCCC(C)C)c1ccc(F)cc1` (stereo unspecified), the Potency is reported as 3.55 µM (active).
In the case of `CCc1ccc(-c2nn(-c3ccccc3)cc2CSC(=N)N)cc1`, the Potency is reported as 20 µM (active).
For `C/C(=N\NC(=S)NC(C)C)c1ccc(C(C)(C)C)cc1`, the Potency was 3.98 µM (active).
With `Cc1ccc(SC(CC(=O)c2ccc(C(C)(C)C)cc2)C(=O)O)cc1` (stereo unspecified) the Potency was 5.01 µM (active).
For `COC(=O)c1ccc(NC(=S)Nc2cccc(C)n2)cc1`, the Potency was 7.08 µM (active).
In the case of `O=C(NNC(=S)NC(=O)c1cn(-c2ccccc2)nc1-c1ccccc1)c1ccncc1`, the Potency is reported as 8.91 µM (active).
For `O=C(/C=C/c1ccc(F)cc1)NC(=S)NNC(=O)c1cccnc1`, the Potency was 10 µM (active).

With `Cc1cc2c(c(=O)n1Cc1ccccc1)C1O[C@](CCCCN3C(=O)c4ccccc4C3=O)(Cc3ccccc31)O2` the activity, negative = inhibition was -4.77% [at 10 µM].
